Assay results reported in PubChem BioAssay AID504842 (National Center for Advancing Translational Sciences (NCATS), 2011).
Among all 330,000 compounds or so, about 100 (0.03%) were called active. Roughly 1% stayed inconclusive and do not appear here. The call rests on the fitted dose curve; in most records, active means well fitted inhibition curve with a large enough effect; inconclusive means small, poorly fitted or top-dose-only effect; inactive means flat fitted curve, though single readings scatter. The full list was thinned out, with actives kept by preference.

System: Chaperonin Mm-Cpn (Methanococcus maripaludis)
Test: Inhibitors of TCP-1 ring complex (TRiC) of Methanococcus maripaludis (MmCpn): qHTS; further: nearly all actives have a fitted effect of over 80% in size
Conditions: purified Mm-Cpn ATPase, ADP Transcreener TR-FRET; series mostly up to 76.9 µM
Description: The eukaryotic chaperonin TRiC (for TCP-1 ring complex) is an essential and conserved chaperone required for the folding and activation of 10-15% of the proteins encoded by the human genome. […] The TRiC complex consist of two stacked 7-9 membered rings, each containing a central cavity. Substrates are folded within the cavity in an ATP-dependent manner. TRiC is a complex of eight different, essential proteins. As each of the genes encoding the eight subunits is essential for cell viability and no protocol has been developed to over-express this enzyme to high levels. That is why several groups studying the TRiC chaperonin have turned to the archaeal homolog of TRiC, Methanococcus maripaludis (Mm-CPN), and have used this enzyme as a model system for the study of the type II chaperonin family. Small molecule inhibitors of the Mm-CPN enzyme would be extremely useful to study the mechanism of chaperonin activity. Importantly, TRiC and Mm-CPN both require ATP hydrolysis for function. Furthermore, the ATP binding sites are highly conserved among these type II chaperonins. This provides us with an easy, well tested and straightforward assay to identify inhibitors of chaperonin activity. The Mm-CPN assay was developed in 1536-well plate format using the HTRF Transcreener ADP assay kit (Cisbio, Bedford, MA). This assay applied the time resolved fluorescence resonance energy transfer (TR-FRET) principle. ATP in the presence of Mm-CPN is converted to ADP + Pi. An antibody labeled with Eu3+-Cryptate specific and bound to ADP labeled with […] (d2) competes with the unlabeled ADP generated by Mm-CPN. The resulting TR-FRET signal is inversely proportional to the concentration of ADP in the sample. In this assay a reduction in TR-FRET signal is observed with ATP turnover. NIH Chemical Genomics Center [NCGC] NIH Molecular Libraries Probe Centers Network [MLPCN] MLPCN Grant: DA030554-01A1 Assay Submitter (PI): Judith Frydman, Stanford University
Purified Mm-CPN was supplied by the laboratory of Dr. Judith Frydman. Protein samples were stored at -80C as single use aliquots. Protein was thawed in ambient temperature water bath and placed on ice once thawed. Buffer was prepared fresh day of screen. The buffer composition below was used to prepare the working solution of the Mm-CPN protein and ATP substrate. The buffer is comprised of 30 mM TRIS pH 7.4, 100mM KCl, 5mM MgCl2, and 1mM DTT. A final concentration of 25nM Mm-CPN and 10uM ATP per well were used in the screen. Instructions according to the manufacturer were followed for the ADP Transcreener kit. Used 1536 well Greiner white, medium binding (MB), solid bottom plates. Plates were read on the PerkinElmer EnVision plate reader using Excitation = 320 nm and Emission = […], 665 nm. Protocol- 1.Dispense 1.5ul per well of working [Mm-CPN] = 50nM (or 75 ng / well) 2.Spin plate at 1000 rpm for 30 seconds 3.23nl of compound transferred per well 4.Incubate at 37degC for 10 minutes 5.Dispense 1.5ul per well of working [ATP] = 20uM 6.Incubate at 37degC for 30 minutes 7.Dispense 3ul per well of Anti-ADP Cryptate / ADP-d2 mix (prepared as instructed by Cisbio) 8.Incubate at ambient for 30 minutes 9.Read using EnVision

Potency, inactive:
O=S(=O)(NC1CCN(S(=O)(=O)c2ccc3c(c2)OCCO3)CC1)c1c(F)cccc1F
COc1cccc(NS(=O)(=O)c2ccc(-c3coc(C)n3)cc2)c1
COC(=O)c1ccc(Nc2ncnc3sccc23)cc1
CC1CCN(c2ccc(C(=O)NCc3ccc4c(c3)OCO4)cc2[N+](=O)[O-])CC1
Nc1c(Cl)cc(S(N)(=O)=O)cc1S(N)(=O)=O
COc1ccc(F)cc1C(=O)COC(=O)c1n[nH]c(=O)c2ccccc12
Cc1ccc(CNC(=O)c2ccccc2CCc2ccccc2)cc1
COc1ccccc1Oc1ccc(N2CC(C(=O)OCC(=O)c3ccc(F)cc3)CC2=O)cc1 (stereo unspecified)
CC(=O)Nc1ccc(Nc2ncnc3c2nnn3Cc2ccccc2Cl)cc1
Cc1ccc(S(=O)(=O)N2CCCC2C(=O)OCc2nc3sc(C)c(C)c3c(=O)[nH]2)cc1 (stereo unspecified)
NC(=O)C1CCN(c2nc(-c3cccc(F)c3)cs2)CC1
COc1cc(C(c2c(NC(=O)c3ccco3)sc(C)c2C)N2CCOCC2)cc(OC)c1OC (stereo unspecified)
COc1cc(Br)c(-c2sc(Nc3ccccc3)n[n+]2-c2ccccc2)cc1OC
Cc1ccc(NC2=C(Cl)C(=O)OC2OC(=O)c2ccccc2C)cc1 (stereo unspecified)
CC(C)CN(C(=O)c1ccc2c(c1)OCO2)C1CCS(=O)(=O)C1 (stereo unspecified)
CC(C)N(C)C(=O)CCc1nnc(CCc2c[nH]c3ccccc23)o1
CC(C)c1ccc(N2CCN(C(=O)c3ccccc3NC(=O)/C=C(\C(=O)O)c3ccccc3)CC2)cc1
COc1ccc2sc(-c3ccccc3OC)c(-c3ccc(OCCN4CCCC4)cc3)c2c1
CCN(CC(=O)Nc1cc(Cl)ccc1C)C(=O)CSCc1ccccc1
CN(C)CCN=c1cc(-c2ccccc2)oc2ccc(Cl)cc12
Nc1ccc(Cl)c(S(=O)(=O)Nc2ccccc2Cl)c1
O=C(Nc1cccc(C(=O)NC2CC2)c1)c1ccc(F)c(S(=O)(=O)N2CCOCC2)c1
CCOc1ccc(NC(=O)COC(=O)C2CCC(=O)N2)c([N+](=O)[O-])c1 (stereo unspecified)
Cc1ccc(C(=O)OCC(=O)Nc2ccc(Cl)cn2)cc1S(=O)(=O)N1CCOCC1
O=C(CN1CCN(C(=O)c2ccco2)CC1)Nc1ccc(Cl)c(C(F)(F)F)c1
COC(=O)c1ccc(/C=C/c2c(-c3ccc(OC)cc3)sc3ccccc23)cc1
Cc1nc(NC2=NC(C(=O)Nc3ccc(Cl)cc3)CC(=O)N2)nc2ccccc12 (stereo unspecified)
CC(=O)Nc1ccc(S(=O)(=O)N2CCN(S(=O)(=O)c3cccs3)CC2)cc1
O=S(=O)(c1ccc(-c2ccccc2)cc1)N1CCCC1
Cc1ccccc1N1CCN(CCCN2C(=O)C3CCCCN3C2=O)CC1 (stereo unspecified)
Cc1ccc2[nH]c(=O)c(CN(C)S(=O)(=O)c3cccc4nonc34)cc2c1
O=C(CNCc1ccc(Cl)cc1)Nc1cccc(C(=O)O)c1
CC(C)CNC(=O)/C=C/C(=O)O
COC(=O)C1CCN(C(=O)NC2CC(=O)N(c3ccc4c(c3)OCCO4)C2)CC1 (stereo unspecified)
OCCNc1nc2ccccc2n1-c1ncnc2sc3c(c12)CCC3
CC(=O)NC(NC(=S)Nc1c(C)n(C)n(-c2ccccc2)c1=O)C(Cl)(Cl)Cl (stereo unspecified)
COc1ccccc1NC(=O)c1cc(N2C(=O)C3C4CCC(C4)C3C2=O)ccc1Cl (stereo unspecified)
O=C(NCc1ccccc1CN1CCCC1)C1CCN(S(=O)(=O)c2ccc(Cl)cc2)CC1
CC(=O)Nc1cccc(C(=O)OCN2C(=O)c3ccccc3C2=O)c1
O=C(c1c(F)cccc1F)N1CCN(c2ncc(Br)cn2)CC1
COc1ccc2nc(NC3=NCN(CC4CCCO4)CN3)nc(C)c2c1 (stereo unspecified)
CCOC(=O)NC(=O)C(=CNc1cccc(OC)c1)C(=O)NC(=O)OCC
CN(C(=O)CSc1nnc(C2CC2)n1C)C1CCCc2ccccc21 (stereo unspecified)
CC(=O)c1nn(-c2cccc(C(F)(F)F)c2)c(=O)[nH]c1=O
COc1cc(C2C(C(=O)c3sc(C)nc3C)=C(O)C(=O)N2CCN(C)C)cc(OC)c1OC (stereo unspecified)
CC(C)N(C(=O)Cn1cc(SCC(=O)N2CCCC2)c2ccccc21)C(C)C
COc1ccc(-c2[nH]ncc2CN(Cc2nccn2C)C(C)C)cc1F
CCCOc1ccc(C(=O)C(CCC(CNCC)C(=O)c2ccc(OCCC)cc2)CNCC)cc1 (stereo unspecified)
CC(C)(C)NC(=O)CN(C(=O)c1ccc(Cl)nc1)c1cccc2ccccc12
Cc1cccc(C(=O)Nc2ccc(Oc3cnccn3)cc2)c1
CCN1C(=S)N[C@@H](c2cccc(C(F)(F)F)c2)C(C(=O)OC)=C1C
